# Measurements reported in PubChem BioAssay (NCI).
# Compounds without any hit were thinned out: in the full panel of roughly 83,000, 20% have a hit.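 Assay: single dose, 48 h. Readout: percent growth (0 = no net growth; negative = cell death). Active: <10.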 Values without a mark were called inactive. Active and inactive are the calls of the source.
# Legend:
# Experiment in all cases: NCI-60 one-dose screen, 48 h (100 = growth as untreated, 0 = no growth, -100 = all killed)
# Details in all cases: 10 µM unless noted
# NCI-H23 lung = test system: NCI-H23 lung
# NCI-H226 lung = test system: NCI-H226 lung
# NCI-H322M lung = test system: NCI-H322M lung
# HOP-62 NSCLC = test system: HOP-62 NSCLC
# NCI-H460 lung = test system: NCI-H460 lung
# HOP-92 NSCLC = test system: HOP-92 NSCLC
# NCI-H522 lung = test system: NCI-H522 lung
# A549/ATCC NSCLC = test system: A549/ATCC NSCLC
# 786-0 renal = test system: 786-0 renal
# DU-145 prostate = test system: DU-145 prostate
# MALME-3M melanoma = test system: MALME-3M melanoma
# MDA-MB-231 breast = test system: MDA-MB-231 breast
# RXF 393 renal = test system: RXF 393 renal
# SF-268 CNS = test system: SF-268 CNS
# SF-295 CNS = test system: SF-295 CNS
# SF-539 CNS = test system: SF-539 CNS
# UACC-257 melanoma = test system: UACC-257 melanoma
# M14 melanoma = test system: M14 melanoma
# K-562 leukemia = test system: K-562 leukemia
# COLO 205 colon = test system: COLO 205 colon
Structure (SMILES),growth (NCI-H23 lung),growth (NCI-H226 lung),growth (NCI-H322M lung),growth (HOP-62 NSCLC),growth (NCI-H460 lung),growth (HOP-92 NSCLC),growth (NCI-H522 lung),growth (A549/ATCC NSCLC),growth (786-0 renal),growth (DU-145 prostate),growth (MALME-3M melanoma),growth (MDA-MB-231 breast),growth (RXF 393 renal),growth (SF-268 CNS),growth (SF-295 CNS),growth (SF-539 CNS),growth (UACC-257 melanoma),growth (M14 melanoma),growth (K-562 leukemia),growth (COLO 205 colon)
COc1cc(-c2nc(C(=O)NCC(=O)NO)nn2-c2ccc(Cl)cc2)cc(OC)c1OC,97.1%,91.8%,118%,93.6%,107%,86.5%,86.8%,90.1%,101%,107%,129%,101%,107%,104%,107%,96.7%,86.8%,101%,,
N=C(N)c1ccc(-c2ccc(-c3ccc4ccccc4c3)s2)s1,5.5% (active),92.8%,26.5%,86.8%,-70.4% (active),28.8%,15.3%,-36.3% (active),-39.1% (active),-85.4% (active),85.9%,-36.8% (active),-55.1% (active),-6.87% (active),22.3%,73.8%,77%,39.7%,-47.2% (active),
COc1ccc(-n2nc(C)c3c(Oc4ccc(NC(=O)Nc5c(Cl)cccc5Cl)cc4)ncnc32)cc1,98.3%,107%,96.8%,97.7%,101%,98%,93.6%,103%,110%,105%,99.4%,101%,107%,93.6%,100%,96.7%,102%,110%,104%,
c1ccc(-c2c(-c3ccccc3)[n+](Cc3ccc4ccccc4c3)c(-c3ccc(-c4nc5ccccc5s4)cc3)n2Cc2ccc3ccccc3c2)cc1,-82.1% (active),-79.2% (active),-92.1% (active),-90% (active),-67.3% (active),-85.4% (active),-81.3% (active),-77.1% (active),-75.4% (active),-95.4% (active),-78% (active),-84.3% (active),-95.6% (active),-76.9% (active),-99.6% (active),-88.9% (active),-87.5% (active),-80.4% (active),-25.2% (active),
CCOc1cc2c(cc1OCC)C(c1cc(OC)c(O)cc1Cl)NCC2 (centres undefined),96.7%,100%,110%,98.1%,98.4%,114%,102%,88.6%,84.1%,110%,55.2%,88.6%,85.1%,100%,,101%,99.2%,80.2%,53.3%,
O=C(/C=C/C=C/c1ccc2c(c1)OCO2)N/N=C\c1ccc(O)cc1O,30%,37.6%,17.8%,27.1%,14%,53.4%,21.1%,36.1%,29%,44%,40.3%,34.4%,57.9%,24.4%,13.8%,13.3%,28.5%,30.3%,11.6%,
CC(C)(C)CC(C)(C)c1ccc(OCCOCC[N+](C)(C)Cc2ccccc2)cc1,2.23% (active),31.6%,47.7%,-56.7% (active),1.33% (active),-58.7% (active),-44.9% (active),25.5%,,39.4%,-16.4% (active),-88.2% (active),0.0752% (active),-54.1% (active),41.8%,-64.9% (active),-90.8% (active),-27.5% (active),-35.4% (active),-86.5% (active)
CC1C(/C=N/Nc2ccccc2)C(C#N)(C#N)C1(C#N)C#N (centres undefined),78.6%,88%,75.1%,57.1%,87.9%,90.5%,53.9%,85.1%,92.9%,89.7%,99.2%,70.1%,105%,75.4%,70.9%,102%,98.6%,33.2%,,
